In PubChem BioAssay AID977606 (Broad Institute, 2014):
The whole screen tested about 1,500 compounds, of which about 430 (29%) were called active. The rule behind the calls is not given here. A selection follows. Measured potencies and affinities stand elsewhere.

test: insulin secretion activators without glucose, dose response, counter-screen for glucose-dependent insulin secretion activators, cell-based, INS-1E, Gaussia luciferase, luminescence, cherry-pick (AID 977606); conditions: INS-1E Gaussia luciferase insulin secretion, no glucose, 100% = twice neutral-control luminescence; series mostly up to 35 µM; activation: at the top concentration;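 note: 0% = median of neutral control wells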

Compound	activation	outcome
CC(C)c1ccc(NC2CCCN(C(=O)c3cccnc3)C2)cc1 (stereo not given)	-5.56% (inactive)	–
COc1ccc(CCn2ccc(O)c(Cc3c(F)cccc3Cl)c2=O)cc1OC	-4.25% (inactive)	–
CCN(C[C@H]1N[C@@](CC)(C(=O)OC)[C@H]2C(=O)N(C)C(=O)[C@@H]12)S(=O)(=O)c1ccc(OC)cc1	-1.45% (inactive)	–
COc1ccc(CCC(=O)NC2CCC(C)CC2)cc1 (stereo not given)	-4.09% (inactive)	–
COC(=O)C1=C(C)NC(=S)NC1c1ccc(OC)cc1 (stereo not given)	7.53% (inactive)	–
CNc1nc(Nc2ccccc2)nc(OCC(F)(F)F)n1	8.61% (inactive)	–
CCCCN(Cc1nc2ccccc2c(=O)[nH]1)C(=O)c1nn(C)c(=O)c2ccccc12	-9.37% (inactive)	–
c1cn2cc(-c3ccc(CN4CCOCC4)cc3)ccc2n1	-12.3% (inactive)	–
CC(C)CN(C(=O)C1CCCCC1)C1CCS(=O)(=O)C1 (stereo not given)	-8.45% (inactive)	–
Cc1ccc(CN(C(=O)c2cccs2)C2CCS(=O)(=O)C2)cc1 (stereo not given)	11% (inactive)	–
Cc1c(Cc2ccccc2)sc(NC(=O)C(C)(C)C)c1C(N)=O	38.4% (inactive)	–
Cc1c(Cc2ccccc2)sc(NC(=O)c2ccco2)c1C(N)=O	-3.42% (inactive)	–
COC(=O)c1cc(S(=O)(=O)NCC2CCN(Cc3cc(C)ccc3C)CC2)c[nH]1	8.92% (inactive)	–
Cc1ccc(C)c(OCC(=O)Nc2cc(NC(=O)COc3cc(C)ccc3C)cc(C(=O)O)c2)c1	-15.1% (inactive)	–
Cc1ccc(C)c(OCC(=O)NCC(C)(C)N2CCOCC2)c1	-11.9% (inactive)	–
O=C1CC(=O)Nc2cc(S(=O)(=O)NCc3cccs3)ccc2N1	-3.25% (inactive)	–
O=C1CSC(c2cccc(O)c2)N1Cc1ccccc1 (stereo not given)	-0.893% (inactive)	–
CC(C)Cc1nc2oc3c(NCc4cccnc4)ncnc3c2c2c1CCC2	-15% (inactive)	–
CCOC(=O)C1CCCN(C(=O)c2ccccc2OC(F)(F)F)CC1 (stereo not given)	1.8% (inactive)	–
CN(C)N1C(N)=C(C#N)C(c2ccc(F)cc2)C2=C1CCCC2=O (stereo not given)	7.12% (inactive)	–
O=C(O)c1ccc(-n2nc(-c3ccccc3)c3ccccc3c2=O)cc1	-3.75% (inactive)	–
O=c1c2ccccc2c(-c2ccccc2)nn1-c1ccccn1	-6.35% (inactive)	–
Cc1ccccc1SC1CCN(C(=O)C2CCC(=O)N(C3CC3)C2)CC1 (stereo not given)	0.358% (inactive)	–
COc1ccc(CCNC(=O)C(=O)c2c(C)n(C)c3ccccc23)cc1OC	-5.15% (inactive)	–
CCc1nc(N)nc(N)c1-c1ccc(Cl)c(N=[N+]=[N-])c1	–	inactive
COc1ccc(C(C)=O)cc1CSCc1cc(C(C)=O)ccc1OC	0.399% (inactive)	–
CN(C)CCCN(C(=O)CCOc1ccccc1)c1nc2c(F)cccc2s1	22.9% (inactive)	–
COc1ccc(CCNC(=O)CCn2c(=O)c3cccn3c3cccnc32)cc1OC	-8.89% (inactive)	–
COc1ccc(C2=NN(C(=O)c3ccco3)C(c3cccs3)C2)cc1OC (stereo not given)	2.94% (inactive)	–
CC(=O)N1CCN(c2nnc(-c3ccccc3)c3ccccc23)CC1	-7.28% (inactive)	–
